Screening results from PubChem.
Hits are enriched below; roughly 2.1% of the tested compounds scored in any of these assays.
TRPM1 prom inh = inhibitors of MITF-driven TRPM1 promoter in melanoma cells. actives 0.83% (n = 330,000). inhibition, % at 12.5 µM. SK-MEL-5 TRPM1 promoter luciferase, 24 h;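 active = mean inhibition across replicates of 60% or more, whatever share of single replicates reaches that level; inconclusive = some that reach 60%, reason not given; inactive = mean inhibition across replicates below 60%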
Shn3 inh set2 = reduces Shn3 3'UTR luciferase signal in osteoblasts; actives 0.52% (n = 360,000); AID 588674; Clone20 osteoblast Shn3 3'UTR firefly luciferase, 24 h; inhibition, % at 12.5 µM;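 active = mean inhibition of at least 75% with every replicate also reaching 75%; inconclusive = mean inhibition at least 75% but some replicate below; inactive = mean inhibition below 75%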;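 also: 0% = median of neutral control wells and 100% = pilot-screen positive control compound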
EBV LMP1 NFkB = reduces LMP1-driven NF-kappaB luciferase signal | actives 0.69% (n = 350,000) | inhibition, % at 12.5 µM | LMP1-induced NF-kappaB luciferase reporter cells, luminescence | AID 504558; in the data active = inhibition above about 41%; inconclusive = no clear call, values can overlap the other calls;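 also: 0% = neutral control wells and 100% = reference inhibitor control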
aSyn UTR inh = MLPCN primary screen, SNCA 5' untranslated region. alpha-synuclein 5'UTR reporter, inhibitor activity. inhibition, % (tested at 7.5 µM). actives 0.82% (n = 300,000); in the data active = inhibition above about 60%; inconclusive = no clear call, values can overlap the other calls;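 also: H4 neuroglioblastoma cells stably carrying SNCA 5'UTR luciferase fusion; 0% = DMSO wells and 100% = positive control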
PAX8 inh HTS = PAX8 transcriptional activity inhibition; actives 1.2% (n = 360,000); AID 652154; inhibition, % at 12.6 µM; RMG-I TPO-luciferase reporter, SteadyGlo, 24 h;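 active = mean replicate inhibition at least 60% with every replicate also reaching 60%; inconclusive = only one of the two criteria is met; inactive = mean below 60% and not all replicates reaching 60%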;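 also: luciferase light reporting Pax8 driven TPO promoter activity; plate controls were median of neutral control wells for no effect and mitoxantrone controls for full effect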
Starred values were filed as active, the others as inactive; u = inconclusive; x = not tested or not shown; ! = not active in a repeat.

SMILES	TRPM1 prom inh	Shn3 inh set2	EBV LMP1 NFkB	aSyn UTR inh	PAX8 inh HTS
CCOc1ccc(C(=O)NCC(=O)NNC(=O)C2COc3ccccc3O2)cc1OCC (configuration not stated)	1.1	-3.8	0.4	10.5	0.9
CCOC(=O)c1sc(NC(=O)c2cc3c(s2)CCC(C)C3)nc1C (configuration not stated)	71.5*	9.3	-0.1	-101.5	x
O=c1oc2ccccc2n1Cc1ccccc1F	14.8	0.5	-5.6	-2.8	-4.6
O=C(CSc1ncccn1)NC1CCCc2ccccc21 (configuration not stated)	-0.5	-14.6	-7.3	-7.8	-10.7
OC[C@H]1O[C@@H](n2cnc3c(NC4CCCC4)nc(Cl)nc32)[C@H](O)[C@@H]1O	-9.5	32.4	14.9	x	11.8
COC(=O)[C@]12CCCCC=C1N(Cc1cccc3ccccc13)C(=O)[C@H](CC(=O)N1CCN(C(=O)c3ccco3)CC1)C2	x	x	x	x	92.4*
CCOc1cc(/C=C/c2nc3cc(C)c(C)cc3s2)ccc1OCC(=O)N1CCOCC1	3.2	-32.9	23.4	1.6	18.4
COc1cc(-c2cnc3c(NC=O)cc(-c4cccc(C(F)(F)F)c4)cn23)cc(OC)c1OC	x	16.9	x	x	21.4
C[C@H]1CCCCO[C@@H](CN(C)Cc2ccc(C(F)(F)F)cc2)[C@@H](C)CN([C@@H](C)CO)C(=O)c2cc(NC(=O)NC3CCCCC3)ccc2O1	x	x	x	x	52.4
O=C(Nc1ccc2nc(-c3ccccc3)[nH]c2c1)c1ccco1	-76.4	-145.2	-10.6	-205.3	-16.6
Nc1nc(N)nc(-c2cc(Cl)ccc2Cl)n1	-0.6	0.7	83.6*	6.6	8.8
Cc1cc(N2CCOCC2)c2c(N)c(Br)cc(C)c2n1	0.2	9.8	62.6*	23.2	x
CCOC(=O)c1ccc(OCCOc2ccccc2C)cc1	-21.4	1.5	-2.4	-4.8	-12.1
O=C1c2ccccc2C(Nc2cccnc2)N1Cc1ccccc1 (configuration not stated)	2.7	7.6	81.9*	-21.8	4.5
CCN(CC)S(=O)(=O)c1ccc(N2CCOCC2)c(NC(=O)c2cc(-c3ccccn3)nc3ccccc23)c1	5.4	19.5	13.2	88.4*	78.1*
Cc1cccc(-n2c(C)cc(C(=O)NC3CCCCC3)c2C)c1	-56.4	-41.1	-9.6	-75.7	-229.6
Cc1cc(C)n(-c2ccc(C(=O)Nc3cc(C(F)(F)F)ccc3N3CCOCC3)cc2)n1	3.3	12.8	9.0	21.3	x
CN(c1ccccc1)S(=O)(=O)c1cccc(NC(=O)c2ccc3ncsc3c2)c1	15.7	88.1*	-0.7	-0.9	8.9
CCOc1ccc(NC(=O)Cn2cc(C(=O)CC)c3ccccc32)cc1	-27.2	2.0	70.9*	0.7	x
C/C(CC(=O)NCc1ccco1)=N\NC(=O)COc1ccc(C)cc1	-4.4	16.4	8.6	6.9	64.7*
CC(=O)n1c2ccccc2c2nc(NC(C)C)sc21	-14.3	-48.8	-17.6	9.8	x
O=C(Nc1nc(-c2ccccn2)cs1)c1ccccc1-n1cnnn1	65.3*	94.6*	23.3	98.3*	59.2
Cn1c(-c2ccccc2)cc2onc(-c3ccccc3)c2c1=O	8.1	39.3	38.7	x	13.8
C=CCOc1ccc(C[C@H](N)C(=O)NC[C@H]2O[C@@H](n3cnc4c(N)ncnc43)[C@H](O)[C@@H]2O)cc1	-7.9	-12.4	-1.1	x	x
CN(C1=C(NC(=O)c2ccccc2)C(=O)c2ccccc2C1=O)C1CCS(=O)(=O)C1 (configuration not stated)	103.1*	30.5	-2.8	-59.4	-37.3
SMILES	TRPM1 prom inh	Shn3 inh set2	EBV LMP1 NFkB	aSyn UTR inh	PAX8 inh HTS
Cc1ccc(C(=O)/C=C/c2ccc(-c3ccc(C)cc3)o2)cc1	-1.0	92.5*	-14.6	-72.5	8.7
CC(=O)N1CC[C@@H]2[C@H]1c1cc(-c3ccc(F)cc3)ccc1N[C@@H]2CO	x	x	x	x	-8.6
CCCc1nc2sc3c(c2c(=O)n1NC(=O)CCC(=O)O)CCCC3	-5.1	-26.5	9.7	4.7	x
O=C(CN1C(=O)c2ccccc2S1(=O)=O)c1ccc2c(c1)OCCO2	88.0*	x	81.4*	111.2*	104.7*
CC(C)CCn1nc(C(=O)Nc2nc3c(s2)CCCC3)c2ccccc2c1=O	-3.1	14.9	5.0	67.6*	1.2
O=C(NC1CC1)C1=C[C@H](c2csc3ccccc23)C[C@H](OCCCCO)O1	13.1	0.5	-1.8	1.6	-9.2
Cc1cc2nc(/C=C/c3cccnc3)[nH]c2cc1C	-26.9	-105.8	-18.9	92.1*	2.0
Oc1ccc(/C=N/Nc2ccnc3cc(Cl)ccc23)c(O)c1	1.8	x	-2.3	-226.6	-4.8
O=C(CSc1nc2c(cnn2-c2ccc(F)cc2)c(=O)[nH]1)N1N=C(c2cccs2)CC1c1ccc(F)cc1 (configuration not stated)	x	4.8	x	x	-32.2
Cc1ccc(C(=O)CSc2nnnn2Cc2ccccc2)cc1C	-4.2	-8.0	-5.4	-2.3	17.3
Cc1cccc(-c2ccc(C3[C@@H]4CN(C(=O)C5CCOCC5)C[C@H]3N4)cc2)c1 (some centres not stated)	x	x	x	x	-1.7
CCc1ccc2c(CN(CC)Cc3nc4ccccc4c(=O)[nH]3)cc(=O)oc2c1	-5.7	-4.0	1.6	4.1	x
COc1ccc(-c2nc3nc(C)c(Cc4ccccc4)c(=O)n3[nH]2)cc1	-10.2	-22.2	-6.0	-30.1	x
CCN(CC)c1ccc(NC2=C(Cl)C(=O)c3ccccc3C2=O)cc1	91.9*	96.6*	80.1*	x	x
Nn1c(SCC(=O)NCCc2ccc(S(N)(=O)=O)cc2)nnc1C1CCCCC1	0.5	-9.2	-1.7	x	5.2
C[C@H](CO)N1C[C@H](C)[C@@H](CN(C)Cc2ccc3c(c2)OCO3)Oc2ccc(NC(=O)c3ccncc3)cc2C1=O	x	x	x	x	-5.1
N#C[C@H]1[C@H](c2ccc(C#Cc3ccccc3F)cc2)[C@@H](CO)N1C(=O)C1CCOCC1	x	x	x	x	74.7*
Cc1cc(C)n(C2CCCCC2OC(=O)c2ccccc2F)n1 (configuration not stated)	9.9	0.2	42.4*	4.6	-8.2
Cc1ccc(S(=O)(=O)Nc2ccc3c(c2)C(=O)N([C@H](C)CO)C[C@@H](C)[C@@H](CN(C)Cc2ccc(C(F)(F)F)cc2)OCCCC[C@@H](C)O3)cc1	x	x	x	x	87.4*
CCC1=C(OC(=O)N(CC)CC)N2C(=O)OC(=NCC3CC3)[C@]2(Cc2ccccc2)[C@H]2C1=CC[C@H]1C(=O)N(CC)C(=O)[C@H]12	3.0	27.4	7.5	7.3	-17.3
COc1ccc(C(=O)N=c2c(C#N)cc3c(=O)n4cccc(C)c4nc3n2Cc2ccco2)cc1	x	x	x	-6.3	x
O=C(c1ccco1)N1N=C(c2ccc(Br)cc2)CC1(O)C(F)(F)F (configuration not stated)	-6.2	3.9	-9.2	8.4	97.0*
COc1ccc2c3c([nH]c2c1)[C@H](CO)N(C(C)=O)CC31CN(Cc2ccccc2Cl)C1	x	x	x	x	3.2
COc1ccc2cc3c(N)nn(C(=O)c4ccccc4[N+](=O)[O-])c3nc2c1	11.9	13.5	63.0*	49.0	-18.5
Nc1c(Br)cc2c(c1Br)C(O)c1ccccc1-2 (configuration not stated)	2.3	93.8*	-2.0	x	4.4
